Rows were chosen to be rich in hits. Some 5.7% of all compounds tested hit in one or more screens of this group.
hgDAF12 agonist: H. glycines DAF-12 receptor agonists, primary screen, cell-based, luminescence, HEK293, GAL4 fusion, UAS-luciferase; activation, % at 6.8 µM; AID 687014, 2013; HEK293 GAL4-hgDAF12 UAS-luciferase reporter, agonist luminescence; normalized to butyrate control; 1.8% of 370,000 active;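 active = activation above a cutoff set at the mean of all screened compounds plus 3 SD, cut at about 10% in these data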
hcDAF-12 act: H. contortus DAF-12 nuclear receptor activators, primary screen, cell-based, luminescence, HEK293, lit1-tk-luc reporter; HEK293 hcDAF-12 lit1-tk-luc reporter; 0% DMSO, 100% Δ7-dafachronic acid; 1.4% of 370,000 active; activation, % at 6.8 µM;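 active = activation above the mean of all tested compounds plus 3 SD, cut at about 5.5% in these data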
DAX1 inh-1: DAX1 (NR0B1) inhibitors, primary screen, cell-based, HEK293, Gal4-DAX1, luciferase luminescence; inhibition, % at 6.75 µM; Nuclear receptor subfamily 0 group B member 1 (Homo sapiens), P51843; 0.99% of 340,000 active; HEK293 Gal4-DAX1 luciferase reporter;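 active = inhibition above the mean over all tested compounds plus 3 SD, cut at about 4.2% in these data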;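 also: inhibition shows as a rise in luminescence from relieved DAX1 repression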
Target sequence (P51843 207-470 limits assumed): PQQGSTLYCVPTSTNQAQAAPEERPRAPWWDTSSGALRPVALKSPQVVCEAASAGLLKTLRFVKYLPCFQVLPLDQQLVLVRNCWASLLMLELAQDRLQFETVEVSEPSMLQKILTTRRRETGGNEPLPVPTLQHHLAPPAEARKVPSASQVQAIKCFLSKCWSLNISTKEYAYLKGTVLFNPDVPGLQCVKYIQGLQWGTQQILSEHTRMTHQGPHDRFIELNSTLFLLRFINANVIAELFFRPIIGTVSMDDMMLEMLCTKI
AHR act: AHR activators, primary screen, cell-based, luminescence, luciferase reporter, human; 2.5% of 320,000 active; activation, % at 5 µM; AHR-responsive luciferase reporter cells; Aryl hydrocarbon receptor (Homo sapiens), P35869; AID 2796, 2010; in the data active = activation above about 47%
ssDAF-12 act: S. stercoralis DAF-12 nuclear receptor activators, primary screen, cell-based, luminescence, HEK293, GRIP1 co-expression, lit1-tk-luc. HEK293 ssDAF-12/GRIP1 lit1-tk-luc reporter; % of 3 µM dafachronic acid response. activation, % at 6.8 µM. 1% of 370,000 active. AID 652126, 2013;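 active = activation above the mean over all tested compounds plus 3 SD, cut at about 0.9% in these data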
DAX1 inh-2: DAX1 (NR0B1) inhibitors on StAR promoter, primary screen, cell-based, luminescence, SF-1 (NR5A1), full-length DAX-1. HEK293T StAR-luciferase reporter, SF-1/DAX-1 repression relief. 1.1% of 370,000 active. inhibition, % at 6.8 µM;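 active = inhibition above the mean over all tested compounds plus 3 SD, cut at about 3.6% in these data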;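 also: higher inhibition means more luminescence from relief of DAX-1 repression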
hgDAF12 ag: H. glycines DAF-12 receptor agonists, confirmation, cell-based, luminescence, HEK293, GAL4-LBD fusion; shares compounds with hgDAF12 agonist; activation, % at 6.8 µM; 80% of 3,300 active; HEK293 GAL4-hgDAF12 luciferase reporter, agonist mode; percent of butyrate response;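 active = mean activation over triplicate wells above the hit cutoff derived from the earlier primary screen, cut at about 11% in these data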
LXRb DAF12 ctr: LXR agonists, Gal4 luciferase reporter, confirmation, counter-screen for hgDAF-12 agonist project, cell-based, luminescence, HEK293, H. glycines campaign; shares compounds with hgDAF12 agonist; 24 h; activation, % at 6.8 µM; 3,300 tested, under 10 active;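 active = mean activation of the triplicate above a set limit carried over from the primary screen, none filed active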
Of the large screens only hits and unclear results are named; the others gave an inactive call (follow-up assays come after a bar, where shown).

CCOC(=O)c1sc(NC(=O)c2ccccc2)cc1C	hgDAF12 agonist 16.9 | hgDAF12 ag 12.9 | LXRb DAF12 ctr inactive
C=CCSc1nnc(-c2ccc(Cl)cc2Cl)o1	hgDAF12 agonist 13.6 | hgDAF12 ag 14.2 | LXRb DAF12 ctr inactive
COc1ccc2nc(N/C(N)=N/C(=S)Nc3cccc(C)c3)nc(C)c2c1	none
COCCNC(=S)N(CCc1c(C)[nH]c2ccccc12)Cc1ccco1	none
Cc1cc(C(=O)CSc2nncn2C)c(C)n1-c1ccccc1	hgDAF12 agonist 16 | hgDAF12 ag 16 | LXRb DAF12 ctr inactive
N#Cc1cn(CCOc2ccc(F)cc2)c2ccccc12	none
OCc1ccc(N=Nc2ccccc2)cc1	hgDAF12 agonist 13 | hgDAF12 ag 17 | LXRb DAF12 ctr inactive
Cc1ccc(CC2S/C(=N/N=C/c3ccco3)NC2=O)cc1 (stereo not given)	none
Cc1ccsc1/C=N/NC(=O)c1cc(-c2ccncc2)nc2ccccc12	none
COc1ccc2c(CN(Cc3ccccc3)Cc3ccccc3)cc(=O)oc2c1	none (no result: DAX1 inh-1, AHR act)
COC(=O)c1c(C(=O)OC)c(-c2ccc(OC)cc2)n2c1CS(=O)(=O)C2	none
CCOc1ccc(OCc2cccc(C(=O)Nc3ccc(CN4CCCCC4)cc3)c2)cc1	hgDAF12 agonist 18.4 | hgDAF12 ag 19.2 | LXRb DAF12 ctr inactive
Cc1cc(=O)oc2cc(OCC(=O)Nc3nccs3)ccc12	hgDAF12 agonist 20 | hgDAF12 ag 18 | LXRb DAF12 ctr inactive
Cc1ccc(S(=O)(=O)N(CC(=O)NC2CCC(C)CC2)c2cc(C)cc(C)c2)cc1 (stereo not given)	none (no result: DAX1 inh-1, AHR act)
COc1ccc(Cn2c(/C=C/c3ccccc3)nc3ccccc32)cc1	hgDAF12 agonist 17.6, hcDAF-12 act 6.4, DAX1 inh-2 3.8 | hgDAF12 ag 20.0 | LXRb DAF12 ctr inactive
CCc1ccc(NC(=S)NC(=O)CC(C)C)cc1	hgDAF12 agonist 15 | hgDAF12 ag 12 | LXRb DAF12 ctr inactive
C/C(CC(=O)NCc1ccccc1)=N\NC(N)=S	none
CSc1nc2n(n1)C(c1cccc(F)c1)C(C(=O)Nc1ccc(C)cc1C)=C(C)N2 (stereo not given)	none
COc1ccc(/C=C/C(=O)Nc2ccccc2)cc1OC	hgDAF12 agonist 17 | hgDAF12 ag inactive | LXRb DAF12 ctr inactive
CC(=O)N/N=c1\sc2ccccc2n1C	none
O=c1[nH]c(-c2ccccn2)nc2ccccc12	none
O=C(Cc1ccccc1)Nc1ccc2c(c1)OC1(CCCC1)O2	hgDAF12 agonist 14 | hgDAF12 ag 15 | LXRb DAF12 ctr inactive
O=c1c2ccccc2nnn1CSc1ccccc1	hgDAF12 agonist 15.7, AHR act 60.4, DAX1 inh-2 3.6 | hgDAF12 ag 13.6 | LXRb DAF12 ctr inactive
O=C(Nc1ccc(Cl)cc1)N1CCCC(Cn2cccc2)C1 (stereo not given)	none
CC(C)CC(c1nnnn1Cc1ccc2c(c1)OCO2)N1CCC(C(N)=O)CC1 (stereo not given)	none

Compound activity from PubChem.
